Assay results from the supplement of paper PMC6897291.

What was measured:
U-2932 [1] = experiment: growth inhibition by drug alone (1 - RLU/untreated control) (fraction); higher = stronger inhibition; settings: 177Lu-lilotomab satetraxetan 0 ug/ml
Method in brief: (§1)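 Growth inhibition was calculated from RealTime-Glo RLU against untreated no-drug wells. Values equal 1 − RLU/mean of 48 untreated no-drug wells per plate, read daily from day 3 after 1 h at 37°C. RIVA and U-2932 cells, with or without 18 h pretreatment by a radiolabelled anti-CD37 antibody conjugate (~600 MBq/mg; 0.5 µg/ml RIVA, 1 µg/ml U-2932), were washed and plated at 3,000 cells/well on compound-printed plates at 10/100 nM (RIVA) or 10/1,000 nM (U-2932).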

RIVA [2] = experiment: as above; settings: 177Lu-lilotomab satetraxetan 0 ug/ml
Method in brief: as §1

U-2932 [3] = experiment: growth inhibition by drug plus 177Lu-lilotomab satetraxetan (1 - RLU/untreated control) (fraction); higher = stronger inhibition; settings: 177Lu-lilotomab satetraxetan 1 ug/ml
Method in brief: as §1

RIVA [4] = experiment: as above; settings: 177Lu-lilotomab satetraxetan 0.5 ug/ml
Method in brief: as §1

Row | SMILES | growth inhibition by drug alone (U-2932 [1]; 10 nM, time (day): 3) | growth inhibition by drug alone (U-2932 [1]; 10 nM, time (day): 4) | growth inhibition by drug alone (U-2932 [1]; 10 nM, time (day): 5) | growth inhibition by drug alone (U-2932 [1]; 10 nM, time (day): 6) | growth inhibition by drug alone (U-2932 [1]; 1000 nM, time (day): 3) | growth inhibition by drug alone (U-2932 [1]; 1000 nM, time (day): 4) | growth inhibition by drug alone (U-2932 [1]; 1000 nM, time (day): 5) | growth inhibition by drug alone (U-2932 [1]; 1000 nM, time (day): 6) | growth inhibition by drug alone (RIVA [2]; 10 nM, time (day): 3) | growth inhibition by drug alone (RIVA [2]; 10 nM, time (day): 4) | growth inhibition by drug alone (RIVA [2]; 10 nM, time (day): 5) | growth inhibition by drug alone (RIVA [2]; 10 nM, time (day): 6) | growth inhibition by drug alone (RIVA [2]; 100 nM, time (day): 3) | growth inhibition by drug alone (RIVA [2]; 100 nM, time (day): 4) | growth inhibition by drug alone (RIVA [2]; 100 nM, time (day): 5) | growth inhibition by drug alone (RIVA [2]; 100 nM, time (day): 6) | growth inhibition by drug plus 177Lu-lilotomab satetraxetan (U-2932 [3]; 10 nM, time (day): 3) | growth inhibition by drug plus 177Lu-lilotomab satetraxetan (U-2932 [3]; 10 nM, time (day): 4) | growth inhibition by drug plus 177Lu-lilotomab satetraxetan (U-2932 [3]; 10 nM, time (day): 5) | growth inhibition by drug plus 177Lu-lilotomab satetraxetan (U-2932 [3]; 10 nM, time (day): 6) | growth inhibition by drug plus 177Lu-lilotomab satetraxetan (U-2932 [3]; 1000 nM, time (day): 3) | growth inhibition by drug plus 177Lu-lilotomab satetraxetan (U-2932 [3]; 1000 nM, time (day): 4) | growth inhibition by drug plus 177Lu-lilotomab satetraxetan (U-2932 [3]; 1000 nM, time (day): 5) | growth inhibition by drug plus 177Lu-lilotomab satetraxetan (U-2932 [3]; 1000 nM, time (day): 6) | growth inhibition by drug plus 177Lu-lilotomab satetraxetan (RIVA [4]; 10 nM, time (day): 3) | growth inhibition by drug plus 177Lu-lilotomab satetraxetan (RIVA [4]; 10 nM, time (day): 4) | growth inhibition by drug plus 177Lu-lilotomab satetraxetan (RIVA [4]; 10 nM, time (day): 5) | growth inhibition by drug plus 177Lu-lilotomab satetraxetan (RIVA [4]; 10 nM, time (day): 6) | growth inhibition by drug plus 177Lu-lilotomab satetraxetan (RIVA [4]; 100 nM, time (day): 3) | growth inhibition by drug plus 177Lu-lilotomab satetraxetan (RIVA [4]; 100 nM, time (day): 4) | growth inhibition by drug plus 177Lu-lilotomab satetraxetan (RIVA [4]; 100 nM, time (day): 5) | growth inhibition by drug plus 177Lu-lilotomab satetraxetan (RIVA [4]; 100 nM, time (day): 6)
1 | O=C(/C=C/c1cccc(S(=O)(=O)Nc2ccccc2)c1)NO [Belinostat (PXD101)] | 0.222 | 0.196 | 0.137 | 0.152 | 0.961 | 0.964 | 0.974 | 0.979 | 0.107 | 0.129 | 0.11 | 0.00837 | 0.884 | 0.83 | 0.818 | 0.796 | 0.0215 | 0.0654 | 0.0711 | 0.0685 | 0.961 | 0.975 | 0.984 | 0.988 | 0.503 | 0.586 | 0.594 | 0.603 | 0.934 | 0.935 | 0.938 | 0.945
2 | CC(NC(=O)c1ccccc1/N=C/c1c(O)ccc2ccccc12)c1ccccc1 (centres undefined) [Sirtinol] | 0.0874 | 0.0846 | 0.0103 | -0.0559 | 0.00453 | 0.0486 | -0.0294 | -0.196 | -0.0251 | 0.00147 | -0.0621 | -0.367 | -0.00236 | -0.00311 | -0.00892 | -0.099 | 0.0459 | 0.0759 | 0.116 | 0.164 | -0.00947 | 0.0904 | 0.0917 | 0.101 | 0.345 | 0.472 | 0.506 | 0.526 | 0.436 | 0.523 | 0.536 | 0.529
3 | C[C@@H](Oc1cc(-c2cnn(C3CCNCC3)c2)cnc1N)c1c(Cl)ccc(F)c1Cl | 0.0921 | 0.0793 | 0.115 | -0.0753 | 0.154 | 0.193 | 0.301 | 0.419 | 0.00835 | 0.0307 | -0.0637 | -0.409 | -0.398 | -0.211 | -0.28 | -0.62 | 0.0291 | 0.0614 | 0.116 | 0.192 | 0.115 | 0.223 | 0.397 | 0.566 | 0.466 | 0.573 | 0.592 | 0.61 | 0.405 | 0.523 | 0.532 | 0.543
4 | CCCCCCCCc1ccc(CCC(N)(CO)CO)cc1 [Fingolimod (FTY720)] | 0.0955 | 0.0585 | 0.0453 | -0.1 | 0.0228 | 0.0231 | 0.00428 | -0.0571 | 0.0298 | 0.0648 | -0.0103 | -0.296 | -0.16 | -0.13 | -0.129 | -0.231 | 0.0534 | 0.0695 | 0.13 | 0.219 | -0.0305 | 0.0614 | 0.0905 | 0.203 | 0.437 | 0.577 | 0.586 | 0.614 | 0.364 | 0.447 | 0.474 | 0.484
5 | CC(C)CC(=O)Nc1n[nH]c2c1CN(C(=O)C1CCN(C)CC1)C2(C)C | 0.109 | 0.0893 | 0.0354 | -0.0355 | 0.595 | 0.787 | 0.911 | 0.958 | 0.109 | 0.0478 | 0.0236 | -0.141 | 0.546 | 0.346 | 0.355 | 0.378 | 0.0658 | 0.101 | 0.0816 | 0.125 | 0.692 | 0.855 | 0.93 | 0.967 | 0.403 | 0.515 | 0.533 | 0.549 | 0.35 | 0.419 | 0.465 | 0.517
6 | Cc1cn(-c2cc(NC(=O)c3ccc(C)c(Nc4nccc(-c5cccnc5)n4)c3)cc(C(F)(F)F)c2)cn1 [Nilotinib (AMN-107)] | 0.0488 | 0.0185 | -0.0493 | -0.187 | -0.0166 | 0.0185 | -0.0481 | -0.136 | -0.0335 | -0.0957 | -0.159 | -0.318 | -0.122 | -0.118 | -0.0918 | -0.17 | -0.0417 | -0.0287 | -0.0436 | 0.0203 | -0.141 | -0.0418 | -0.0875 | -0.155 | 0.372 | 0.516 | 0.522 | 0.537 | 0.362 | 0.471 | 0.491 | 0.466
7 | CCCCCCCc1ccc(CCc2cccc(O)c2C(=O)O)cc1 | -0.00199 | -0.0102 | -0.0455 | -0.106 | 0.0439 | 0.0243 | -0.0103 | 0.0409 | -0.000498 | -0.0468 | -0.0726 | -0.153 | -0.176 | -0.164 | -0.186 | -0.241 | -0.0136 | 0.0406 | 0.0811 | 0.11 | 0.0189 | 0.0723 | 0.084 | 0.179 | 0.588 | 0.59 | 0.619 | 0.624 | 0.545 | 0.607 | 0.62 | 0.624
